This passage reports ETS1 binding intensity results from the supplement of paper PMC10681739.

The target of the assay is T1, ETS1 (UniProt P14921).
T1 sequence: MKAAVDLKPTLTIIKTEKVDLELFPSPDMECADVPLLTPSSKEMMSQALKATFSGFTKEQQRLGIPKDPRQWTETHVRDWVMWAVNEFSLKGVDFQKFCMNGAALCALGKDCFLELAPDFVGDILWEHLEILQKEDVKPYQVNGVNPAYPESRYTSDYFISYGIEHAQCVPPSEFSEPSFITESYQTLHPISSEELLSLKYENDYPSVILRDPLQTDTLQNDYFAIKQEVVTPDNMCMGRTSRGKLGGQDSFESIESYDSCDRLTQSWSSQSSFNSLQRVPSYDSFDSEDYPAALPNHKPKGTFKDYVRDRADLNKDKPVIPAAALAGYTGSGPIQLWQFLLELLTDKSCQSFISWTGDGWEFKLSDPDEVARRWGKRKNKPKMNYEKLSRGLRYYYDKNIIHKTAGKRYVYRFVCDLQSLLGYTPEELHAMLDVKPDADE
The experiment in a line: ETS1 binding intensity (PBM fluorescence) in presence of RUNX1, normalised to ETS1-only experiment (arbitrary fluorescence units); higher = stronger binding. The note with it: ETS1 concentration 1 nM; RUNX1 concentration 25 nM. As to the method:
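Cooperative genomic-context PBM: 36-bp genomic probes with neighbouring ETS1 and RUNX1 sites, double-stranded on Agilent 4x180k arrays. Full-length recombinant human ETS1 (1 nM) was incubated alone or with RUNX1 (25 nM) and detected with anti-ETS1 antibody plus Alexa488 secondary. Value is the median fluorescence intensity over 4 replicate spots; the ETS1+RUNX1 data were normalised to the ETS1-only data using probes without RUNX1 sites. The 36-bp variable region sits on the array probe with constant linker/primer flanks that are not printed.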
For the sequence CGTTTCCTGTGGCTGCAGCTCTCCCCACCCACACAC, the ETS1 binding intensity is 781.
The result for GGCCGACGGGAAGTGTAGTCCGGCCTGCGGTCCGGG reads 1910; that for AAACCAGAGGAAGTGGATTCCAACCACAAACCTCAC, 4210.
The result for ATAAACAGGAAGCTGAGTATGTGACCACAGACATTC reads 5200; that for CACCTGCCTTGCTTCCTGCGGTGCAACCAGCGGGAG, 520.
The result for TGCAATTGGCAGACAGGAAACCGCGGCGTTTTCTGG reads 13500; that for CTGCTGCCGCGAACAGGAAACCACTACAATCAGGAG, 4530; that for CCATTTCCGCGCACGTCTGCAGATGCGGTAGTCGAT, 463.
For the sequence CAGAAAGAGGAAATGATGCGAGTCCACACCGCAGGC, the ETS1 binding intensity turned out to be 2610.
On to CGGTCAGGTCGCAGGAAACCACAGCGGCAGCGCGGC, for which the ETS1 binding intensity came to 1870.
For the sequence ATGCGAGTCTGCTTCCTGCCACAAATCACAATTTGA, the ETS1 binding intensity was 686.
The result for GGCCCTTCTGGGGCAGGATGTGGTGCCTGCCAAAGG reads 6110; that for GGCCAGGCAGGAAGTCCCGCGCCACAAGCGGCCGTC, 3300; that for TGAAACCCAGCAGGATGTGGGTTAACGGCAGGGGAG, 6440.
The result for CAACACAGGATGTGCAGTATTATACCGCAAAGCACT reads 6950.
The result for GCGGGCGGAAGTGCCGAGGTTGTACCGCGGCGCTGG reads 2260; that for TTTCTGAAACCCTCAGGATGTGGGTTTTCACACTGT, 6900; that for GTTTGAAGGGAAGTGGGTGTTGACCTGCGGGCAACT, 948.
On to GGGGAACGGAAGCTGCTGTCGTTACTGGCGGTTGTA, for which the ETS1 binding intensity is 1320.
The result for AGCCTGGCCTCGGCAGGATGTGGGTGTAGGTCATGC reads 7380; that for CAGTGGCTAAGGATCCGGTGTTGCGGTGATACATGA, 643.
The result for TTGTCAGATGGCGAAGGAAACCGCGAAATTCGCCAT reads 1270.
Turning to TAACCCGGAGCGGAAGGATCCCGCAGCGTGTGCGTA, the ETS1 binding intensity turned out to be 797.
The result for TGCCTCACCTCACATCCGTTTGTGGCTGCCGAGTGC reads 1310; that for TTTGCTGCAGAAGGATGTGGTTTATTCAGGTTTGAC, 3620; that for AACTTCCGAGGGAACTAACTGGTTTTAACCACATTG, 923.
With TCCTAGCCATTTCCTATCCACCCTGTGGCTAATTTG, the ETS1 binding intensity was found to be 476.
The result for GGTCAGGTGGGCGTTTCCTGTGGGCGTCTCCAACTC reads 1230.
The result for GCACTCATTTCCTGTCCCCTGTGGTTTAAAGGTTTT reads 4620.
The result for GTTCATCCAGGAAACCCCAACCCAGTGCCGCAGTAT reads 464.
Turning to TTTCACTTCCGGCATGTTTTTCACCCACAGGGATAT, the ETS1 binding intensity was determined as 3980.
The result for TGGGGACAGGAAATGTTTACTGCCTGTGGCTTGCTG reads 4240; that for CTGCTTCCGGCCCCGGGGTTCGCTACCCCACAATCC, 1240.
As to TGTCATCCCGGAAACTGATAACAAGACCGCGAGTCA, the ETS1 binding intensity came out at 2530.
Consider AGGGACCCGGATGTCTGGTCTGCGGCTGCTCCTCTA, for which the ETS1 binding intensity is 2120.
On to TCGTGAAAAAGGAAGTGGATAAAGTGGTTACGGCAA, for which the ETS1 binding intensity is 3260.
The result for GCGCCAGTCACCGTTTCCTGTGGTTTGCTGCCCGCC reads 3010; that for TGCTCCACTCGGAAGTGGTGCCGCAGCTCTTCGATG, 800.
The result for CTTAGTGTTTGAGGATGTGGGTTTTACAATCAGATC reads 2490.
The result for CAACTGACCGGACAGAACACAGCCACAAAACACGAG reads 507.
